Measured values reported in PubChem BioAssay (NCATS).
Records with an inconclusive call do not appear. Activity calls are given as the source filed them. Unless noted, calls follow the shape of the dose curve; as a rule, active = well fitted curve in the direction sought with a large enough effect; inconclusive = small, poorly fitted or top-dose-only effect, or another doubt; inactive = no such curve, though single readings can be large; an effect the other way counts as inactive or inconclusive.

Assays:
[1] = molecular target: Cytochrome P450 1A2 (Homo sapiens) (UniProt P05177); assay: p450-cyp1a2 (AID 410; calls by dose curve; also: potency is read from the fitted curve at half-maximal effect;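 as to activity change, negative = inhibition: -100% = full effect of reference inhibitor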)
Summary of the method: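 Luminescent demethylation readout: Luciferin-ME (100uM, equal to Km) turned over by 20nM CYP1A2 for 60 min at room temperature after NADPH regeneration addition, following 10 min compound preincubation. Normalization used 57 uM furafylline as full inhibition.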

[2] = Stat Signaling Pathway (AID 446; active = well fitted curve in either direction with a large enough effect, not every such curve was filed as active;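 also: ME-180 cervical cancer cells given 40 pM IL-6 alongside compound; SIE-controlled beta-lactamase reporter measured as 460/530 nm FRET emission ratio; % is scaled to controls: 0 for no effect and ±100 for the full control effect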); settings: ME-180 SIE beta-lactamase reporter, IL-6 stimulated, 5 h; at 7.69 µM (top of the series) unless noted
Summary of the method: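 Normalization used AC90 stimulation (300 pM IL-6) and AC90 inhibition (125 nM pan-JAK inhibitor at 40 pM IL-6). The underlying signal is SIE-driven beta-lactamase in ME-180 cells after 5 h IL-6 exposure with compound.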

[3] = molecular target: Glucocorticoid receptor (Homo sapiens) (UniProt P04150); assay: GR-GFP Redistribution (AID 450;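 active = compounds whose dose series gives a full or clear partial fitted curve of increased nuclear translocation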; also: potency is read from the fitted curve at half-maximal effect); settings: U2OS GR-GFP nuclear translocation, laser cytometry, 2 h
[4] = molecular target: Glucocorticoid receptor (Homo sapiens) (UniProt P04150); assay: GR-EFC Redistribution (AID 451; calls by dose curve; also: potency is read from the fitted curve at half-maximal effect); settings: CHO-K1 GR-EFC translocation, beta-gal luminescence, 2 h
Summary of the method: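 Translocation of GR-ED fusion to nuclear EA restores b-gal, read by luminescence after 1 h room-temperature detection. Engineered CHO-K1 biosensor cells, 1,000/well, exposed 2 h at 37 C to titrations up to 46 uM final.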

[5] = molecular target: 3',5'-cyclic-AMP phosphodiesterase 4B (Homo sapiens) (UniProt Q07343); assay: qHTS Assay for Inhibitors of PDE-IV (AID 607; active = well fitted activation curve with a large enough effect in the main read-out, with a control signal flat, not every such curve was filed as active; also: % of control where 0% means no effect)
Summary of the method: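 HEK293 ACTOne cells with CNG channel (1000/well), endogenous PDE4; membrane potential dye, compounds up to 22.9 uM final. Fluorescence Ex 535/Em 590; RO 20-1724 (100 uM final) as reference.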

[6] = molecular target: Cytochrome P450 3A4 (Homo sapiens) (UniProt P08684); assay: qHTS Assay for Inhibitors and Substrates of Cytochrome P450 3A4 (AID 884); also: potency is read from the fitted curve at half-maximal effect; nearly all actives have a fitted effect of over 50% in size
Summary of the method: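 Luminescent readout of luciferin produced by CYP3A4 (20 nM) dealkylation of Luciferin-PPXE, 25 uM (its KM). NADPH-driven reaction ran 60 min at RT after 10 min compound preincubation; data scaled to 57 uM ketoconazole as 100% inhibition.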

[7] = molecular target: Cytochrome P450 3A4 (Homo sapiens) (UniProt P08684); assay: qHTS Assay for Activators of Cytochrome P450 3A4 (AID 885); also: nearly all actives have a fitted effect of over 65% in size
Summary of the method: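 Human CYP3A4 dealkylates Luciferin-PPXE to luciferin, which luciferase detection converts to light. Substrate was at its KM (25uM), buffer 200mM KPO4, reaction 60 min at RT.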

[8] = molecular target: Cytochrome P450 2C19 (Homo sapiens) (UniProt P33261); assay: qHTS Assay for Inhibitors and Substrates of Cytochrome P450 2C19 (AID 899); also: potency is read from the fitted curve at half-maximal effect; nearly all actives have a fitted effect of over 60% in size
Summary of the method: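 5nM enzyme + 10uM Luciferin-H EGE (=KM), 50mM KPO4; cpd pin-transferred, 10 min 37C; NADPH regen, 60 min 37C; stopped w/ luciferin detection reagent, 20 min; luminescence. Normalized to 57uM ketoconazole (AC100).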

[9] = qHTS Assay for Lipid Storage Modulators (AID 1519; calls by dose curve); settings: Drosophila S3 cells, BODIPY lipid droplet/cell ratio, laser cytometry, cells loaded with oleic acid; for activity change, negative = inhibition: at 57.5 µM (top of the series)
Summary of the method: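 Cells seeded at 5,000 per well were treated with compounds over a concentration series and loaded with oleic acid (400 uM, as added). Lipid droplet fluorescence (488 nm excitation, 500-530 nm channel) was read by laser-scanning cytometry and normalized to 20 uM Triacsin C.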

[10] = molecular target: Dual specificity protein kinase CLK4 (Homo sapiens) (UniProt Q9HAZ1); assay: qHTS Assay for Inhibitors of CDC-like Kinase 4 (Kinase-Glo Assay) (AID 1770); also: nearly all actives have a fitted effect of over 65% in size; also: potency is read from the fitted curve at half-maximal effect
Summary of the method: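 Substrate mix (RS peptide 100 uM, ATP 1 uM) dispensed, compound pinned in, then Clk4 added to 25 nM final. Incubated 4.5 h at RT; Kinase-Glo reagent added, luminescence read after 5 min.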

[11] = molecular target: Dual specificity protein kinase CLK4 (Homo sapiens) (UniProt Q9HAZ1); assay: qHTS Assay for Inhibitors of CDC-like Kinase 4 (ADP-FP Assay) (AID 1795);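 also: recombinant human CLK4 phosphorylating RS repeat peptide at 1 µM ATP; % is scaled to controls: 0 for no effect and ±100 for the full control effect; nearly all actives have a fitted effect of over 60% in size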
Summary of the method: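 Clk4 6.25 nM; RS peptide 100 uM; ATP 1 uM; 25 mM Tris pH 7.5, 10 mM MgCl2; 1 h reaction. ADP detected via antibody/orange tracer FP displacement; TG003 positive control.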

[12] = molecular target: Ubiquitin carboxyl-terminal hydrolase 1 (Homo sapiens) (UniProt O94782); assay: Inhibitors of USP1/UAF1: Pilot qHTS (AID 504865);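 also: rhodamine fluorescence freed from ubiquitin-rhodamine substrate followed over time; top concentration of the series differs between compounds; % is scaled to controls: 0 for no effect and ±100 for the full control effect; nearly all actives have a fitted effect of over 35% in size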
Summary of the method: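 In 50mM HEPES pH 7.8 containing 0.5mM EDTA, 1mM TCEP, 0.1 mg/ml BSA and 0.01% Tween-20, 1nM USP1/UAF1 is exposed to compound for 15 min, then Ub-Rho (150nM final) is added and fluorescence is read over time.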

[13] = molecular target: Lysosomal acid glucosylceramidase (Homo sapiens) (UniProt P04062); assay: Glucocerebrosidase-p2 (AID 348; in the data active = potency below about 10 µM; also: potency is read from the fitted curve at half-maximal effect); settings: purified GBA, blue fluorogenic substrate, 40 min
Summary of the method: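 Normal human glucocerebrosidase (0.2 nM) with blue fluorogenic substrate (80 uM final) in citrate/phosphate pH 5.9 with 10mM sodium taurocholate, 0.01% tween-20; 40 min RT, NaOH/glycine stop; fluorescence Ex 365/Em 440; AC50 from a titration from 0.6 nM upwards.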

[14] = NFAT Signaling Pathway (AID 444; active = well fitted curve in either direction with a large enough effect, not every such curve was filed as active;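 also: carbachol stimulus at about its EC50 of 1 µM final; % is scaled to controls: 0 for no effect and ±100 for the full control effect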); settings: Jurkat NFAT-bla M1, carbachol, beta-lactamase ratio, 5 h; at 7.69 µM (top of the series) unless noted
Summary of the method: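 Read-out: CCF4 FRET ratio (460 nm/530 nm) after 1 h RT dye loading, used for %activity and AC50 from titration series. Cells: Jurkat NFAT-β-lactamase/M1 line, treated with compound plus 1 uM carbachol for 5 h, 37 °C.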

[15] = molecular target: Mitogen-activated protein kinase 10 (Mus musculus) (UniProt Q61831); assay: JNK3 AlphaScreen Assay (AID 530; active = well fitted curve in either direction with a large enough effect, not every such curve was filed as active;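 also: kinase came from lysate of stimulated human HepG2 cells; signal reports phosphorylation of biotinylated GST-cJun 1-79 at Ser73 with 10 µM ATP; % is scaled to controls: 0 for no effect and ±100 for the full control effect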)
Summary of the method: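 qHTS titrations with 15 min compound pre-incubation before adding ATP (10 uM final). Read-out: AlphaScreen of Ser73-phosphorylated biotin-GST-cJun using HepG2 lysate JNK3 activated by IL-1β and TNFα.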

[16] = molecular target: Dual specificity protein kinase CLK4 (Homo sapiens) (UniProt Q9HAZ1); assay: qHTS Assay for Inhibitors of CDC-like Kinase 4 (ADP-Glo Assay) (AID 1771); also: nearly all actives have a fitted effect of over 70% in size; also: potency is read from the fitted curve at half-maximal effect
Summary of the method: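 ADP production was read by ADP-Glo luminescence after residual ATP depletion, following 1 h room-temperature reaction of 25 nM Clk4, 1 uM ATP and 100 uM RS peptide with MgCl2, EGTA, DTT and Triton X-100.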

[17] = AP1 Signaling Pathway (AID 357; active = well fitted curve in either direction with a large enough effect, not every such curve was filed as active;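 also: ME-180 reporter cells stimulated with EGF at its EC50 level; % is scaled to controls: 0 for no effect and ±100 for the full control effect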); settings: ME-180 (cervical carcinoma) AP-1-bla reporter, EGF-induced, beta-lactamase ratio, 5 h; at 7.69 µM (top of the series) unless noted
Summary of the method: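 Read-out was the 460nm/530nm emission ratio (excitation 405nm) after CCF4 loading for 2.5 hours at room temperature. Cells carried an AP-1-driven beta-lactamase reporter, were stimulated with EC50 EGF plus compound for 5 hours, and AC50 values came from titrations.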

[18] = measured here: cell count channel max response
[19] = measured here: lipid channel max response

Chain of 3',5'-cyclic-AMP phosphodiesterase 4B (Homo sapiens) (Q07343 whole entry, looked up): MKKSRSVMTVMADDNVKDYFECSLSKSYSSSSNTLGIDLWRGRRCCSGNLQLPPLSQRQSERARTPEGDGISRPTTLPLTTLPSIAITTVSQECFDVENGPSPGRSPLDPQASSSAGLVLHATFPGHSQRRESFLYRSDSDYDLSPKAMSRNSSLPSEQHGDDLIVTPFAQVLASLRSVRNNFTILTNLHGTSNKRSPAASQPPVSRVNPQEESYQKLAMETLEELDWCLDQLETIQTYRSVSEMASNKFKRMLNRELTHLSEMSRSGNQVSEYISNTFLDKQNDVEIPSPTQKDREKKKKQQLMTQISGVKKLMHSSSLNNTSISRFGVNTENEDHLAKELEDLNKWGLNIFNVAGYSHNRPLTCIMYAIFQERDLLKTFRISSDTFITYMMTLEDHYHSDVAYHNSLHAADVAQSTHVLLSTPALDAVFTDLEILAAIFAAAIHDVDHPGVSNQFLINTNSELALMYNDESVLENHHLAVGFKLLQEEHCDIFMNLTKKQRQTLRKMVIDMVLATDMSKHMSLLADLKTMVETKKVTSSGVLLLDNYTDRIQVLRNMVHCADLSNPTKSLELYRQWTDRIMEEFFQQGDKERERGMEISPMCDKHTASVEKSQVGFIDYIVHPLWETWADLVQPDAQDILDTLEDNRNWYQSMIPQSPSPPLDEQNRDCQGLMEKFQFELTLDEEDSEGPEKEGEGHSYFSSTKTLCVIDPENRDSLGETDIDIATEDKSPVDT
Chain of Cytochrome P450 1A2 (Homo sapiens) (P05177 whole entry, looked up): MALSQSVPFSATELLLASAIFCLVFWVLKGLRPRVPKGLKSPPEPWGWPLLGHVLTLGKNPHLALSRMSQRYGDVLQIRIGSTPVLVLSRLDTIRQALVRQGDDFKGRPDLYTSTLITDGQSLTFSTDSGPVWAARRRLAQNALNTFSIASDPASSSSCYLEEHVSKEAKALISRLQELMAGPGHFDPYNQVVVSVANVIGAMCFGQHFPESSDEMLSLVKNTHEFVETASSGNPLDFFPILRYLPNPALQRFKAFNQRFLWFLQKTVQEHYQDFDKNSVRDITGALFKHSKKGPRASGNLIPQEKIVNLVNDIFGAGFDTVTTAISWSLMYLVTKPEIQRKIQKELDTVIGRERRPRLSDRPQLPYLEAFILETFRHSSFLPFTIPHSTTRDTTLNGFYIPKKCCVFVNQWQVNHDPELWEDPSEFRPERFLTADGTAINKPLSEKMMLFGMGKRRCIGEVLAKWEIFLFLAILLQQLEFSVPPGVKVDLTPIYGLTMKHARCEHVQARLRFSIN
Chain of Lysosomal acid glucosylceramidase (Homo sapiens) (P04062 whole entry, looked up): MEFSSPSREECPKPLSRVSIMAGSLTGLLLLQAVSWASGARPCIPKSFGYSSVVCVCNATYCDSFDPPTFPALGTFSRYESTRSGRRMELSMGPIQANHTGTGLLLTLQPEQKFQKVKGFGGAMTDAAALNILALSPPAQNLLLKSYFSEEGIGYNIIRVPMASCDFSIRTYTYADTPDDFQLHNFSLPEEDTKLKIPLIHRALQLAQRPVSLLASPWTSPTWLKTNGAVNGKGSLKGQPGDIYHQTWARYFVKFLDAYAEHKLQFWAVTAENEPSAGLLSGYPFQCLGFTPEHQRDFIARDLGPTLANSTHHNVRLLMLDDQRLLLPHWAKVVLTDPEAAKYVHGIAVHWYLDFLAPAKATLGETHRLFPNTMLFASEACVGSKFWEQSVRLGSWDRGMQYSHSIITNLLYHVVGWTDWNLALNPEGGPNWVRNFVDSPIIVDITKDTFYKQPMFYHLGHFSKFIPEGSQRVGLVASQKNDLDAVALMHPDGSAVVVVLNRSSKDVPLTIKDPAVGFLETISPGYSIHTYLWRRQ
Chain of Cytochrome P450 2C19 (Homo sapiens) (P33261 whole entry, looked up): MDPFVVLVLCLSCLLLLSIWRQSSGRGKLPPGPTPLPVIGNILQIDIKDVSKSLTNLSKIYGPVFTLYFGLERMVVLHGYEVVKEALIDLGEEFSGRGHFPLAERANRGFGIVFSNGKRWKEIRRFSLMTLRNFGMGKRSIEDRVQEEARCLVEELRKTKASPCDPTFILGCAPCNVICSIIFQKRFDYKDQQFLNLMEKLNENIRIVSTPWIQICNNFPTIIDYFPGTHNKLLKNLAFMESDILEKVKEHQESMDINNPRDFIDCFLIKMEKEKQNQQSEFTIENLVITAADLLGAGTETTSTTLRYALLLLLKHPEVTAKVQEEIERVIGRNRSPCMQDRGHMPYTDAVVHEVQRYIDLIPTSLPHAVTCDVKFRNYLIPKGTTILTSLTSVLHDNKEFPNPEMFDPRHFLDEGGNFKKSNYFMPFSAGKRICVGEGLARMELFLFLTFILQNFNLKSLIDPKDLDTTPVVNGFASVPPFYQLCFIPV
Chain of Ubiquitin carboxyl-terminal hydrolase 1 (Homo sapiens) (O94782 whole entry, looked up): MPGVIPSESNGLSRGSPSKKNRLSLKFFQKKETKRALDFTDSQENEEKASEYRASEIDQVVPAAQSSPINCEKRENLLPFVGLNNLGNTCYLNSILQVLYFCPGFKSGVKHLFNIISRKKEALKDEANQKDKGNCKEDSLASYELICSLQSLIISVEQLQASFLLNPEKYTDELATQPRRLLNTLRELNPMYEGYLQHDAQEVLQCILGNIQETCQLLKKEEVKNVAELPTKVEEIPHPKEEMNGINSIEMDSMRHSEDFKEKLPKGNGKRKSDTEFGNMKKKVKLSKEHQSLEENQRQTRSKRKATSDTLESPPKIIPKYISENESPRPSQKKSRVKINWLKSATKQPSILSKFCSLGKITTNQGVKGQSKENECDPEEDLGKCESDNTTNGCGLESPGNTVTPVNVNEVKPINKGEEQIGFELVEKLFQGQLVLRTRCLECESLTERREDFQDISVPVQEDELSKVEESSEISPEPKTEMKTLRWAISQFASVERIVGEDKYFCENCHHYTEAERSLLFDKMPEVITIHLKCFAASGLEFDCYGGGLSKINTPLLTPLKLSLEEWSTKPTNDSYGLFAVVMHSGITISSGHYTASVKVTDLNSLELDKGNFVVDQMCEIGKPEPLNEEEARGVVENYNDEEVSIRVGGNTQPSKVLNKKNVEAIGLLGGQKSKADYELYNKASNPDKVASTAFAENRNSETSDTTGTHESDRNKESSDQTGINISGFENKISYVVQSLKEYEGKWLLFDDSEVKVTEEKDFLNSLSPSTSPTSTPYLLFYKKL
Chain of Glucocorticoid receptor (Homo sapiens) (P04150 whole entry, looked up, the tested form may be a part): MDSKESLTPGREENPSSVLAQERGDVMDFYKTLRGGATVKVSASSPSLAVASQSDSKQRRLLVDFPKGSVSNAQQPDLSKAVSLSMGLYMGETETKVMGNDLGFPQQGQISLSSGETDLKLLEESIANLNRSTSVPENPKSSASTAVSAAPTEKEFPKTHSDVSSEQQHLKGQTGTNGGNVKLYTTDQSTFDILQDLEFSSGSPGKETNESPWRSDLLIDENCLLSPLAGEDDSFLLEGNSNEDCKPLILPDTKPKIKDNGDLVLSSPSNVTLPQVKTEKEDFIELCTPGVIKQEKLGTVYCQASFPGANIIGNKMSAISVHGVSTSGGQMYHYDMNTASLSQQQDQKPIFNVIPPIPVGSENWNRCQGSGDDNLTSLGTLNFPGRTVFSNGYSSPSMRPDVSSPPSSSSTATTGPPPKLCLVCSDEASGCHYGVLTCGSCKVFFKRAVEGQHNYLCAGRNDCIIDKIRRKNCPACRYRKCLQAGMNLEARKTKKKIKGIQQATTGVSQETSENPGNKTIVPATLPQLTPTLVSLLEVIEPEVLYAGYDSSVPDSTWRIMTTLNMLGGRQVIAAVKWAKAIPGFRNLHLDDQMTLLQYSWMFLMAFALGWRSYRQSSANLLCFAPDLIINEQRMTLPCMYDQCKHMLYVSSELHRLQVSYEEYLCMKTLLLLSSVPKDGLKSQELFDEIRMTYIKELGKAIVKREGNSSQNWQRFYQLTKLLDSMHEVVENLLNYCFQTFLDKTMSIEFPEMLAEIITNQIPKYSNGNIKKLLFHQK
Chain of Cytochrome P450 3A4 (Homo sapiens) (P08684 whole entry, looked up): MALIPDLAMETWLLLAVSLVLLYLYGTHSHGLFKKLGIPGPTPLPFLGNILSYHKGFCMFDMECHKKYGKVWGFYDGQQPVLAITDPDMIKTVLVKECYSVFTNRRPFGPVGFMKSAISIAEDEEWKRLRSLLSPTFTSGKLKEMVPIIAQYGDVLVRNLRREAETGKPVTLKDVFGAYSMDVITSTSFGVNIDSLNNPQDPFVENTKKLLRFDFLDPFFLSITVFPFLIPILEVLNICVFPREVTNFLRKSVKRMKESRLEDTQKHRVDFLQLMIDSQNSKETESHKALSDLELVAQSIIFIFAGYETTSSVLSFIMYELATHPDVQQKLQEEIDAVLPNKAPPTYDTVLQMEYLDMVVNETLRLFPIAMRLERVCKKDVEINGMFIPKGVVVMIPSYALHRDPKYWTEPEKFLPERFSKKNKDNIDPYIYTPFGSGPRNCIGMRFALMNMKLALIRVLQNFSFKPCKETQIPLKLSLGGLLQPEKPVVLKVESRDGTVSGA
Chain of Dual specificity protein kinase CLK4 (Homo sapiens) (Q9HAZ1 whole entry, looked up): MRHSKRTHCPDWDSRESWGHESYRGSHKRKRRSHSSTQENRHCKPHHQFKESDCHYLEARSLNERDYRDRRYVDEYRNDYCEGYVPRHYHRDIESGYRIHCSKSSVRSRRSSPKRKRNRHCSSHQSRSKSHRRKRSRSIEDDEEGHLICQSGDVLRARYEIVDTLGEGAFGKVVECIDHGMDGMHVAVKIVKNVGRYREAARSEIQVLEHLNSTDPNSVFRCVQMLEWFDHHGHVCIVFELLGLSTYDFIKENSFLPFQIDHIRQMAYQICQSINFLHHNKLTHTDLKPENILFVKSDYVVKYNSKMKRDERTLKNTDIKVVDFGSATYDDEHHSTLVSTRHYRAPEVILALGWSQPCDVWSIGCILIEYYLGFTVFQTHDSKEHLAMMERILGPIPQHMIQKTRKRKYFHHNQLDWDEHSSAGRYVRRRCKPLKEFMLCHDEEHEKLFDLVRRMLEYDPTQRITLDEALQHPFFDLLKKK

COc1ccc(CNc2ncnc3ccc(-c4ccc(N(C)C)cc4)cc23)c(OC)c1
active: Potency [1] 2.51 µM | Potency [6] 3.98 µM | Potency [8] 3.98 µM
inactive: activity, negative = inhibition [2] -9.37% | Potency [3] > 46 µM | Potency [4] > 46 µM | Potency [5] | Potency [7] | activity change, negative = inhibition [9] 3.77% | Potency [10] | Potency [11] | Potency [12]
-26.6%: max response [9, 18]
-24.8%: max response [9, 19]

Clc1ccccc1-c1ccc2ncnc(NC3CCNCC3)c2c1
0.483%: max response [9, 18]
active: Potency [1] 15.8 µM | Potency [8] 3.98 µM | Potency [10] 25.1 µM | Potency [16] 22.4 µM
1.92%: max response [9, 19]
inactive: Potency [13] > 11.4 µM | activity change, negative = inhibition [14] -8.44% | activity, negative = inhibition [2] -0.786% | Potency [4] > 46 µM | Potency [15] | Potency [5] | activity change, negative = inhibition [9] 1.65% | Potency [12]

CN1CCN(c2ncc3nc(-c4cccc(C#N)c4)c(=O)n(CCC#N)c3n2)CC1
inactive: Potency [13] > 11.4 µM | activity change, negative = inhibition [17] -12.4% | Potency [1] | activity change, negative = inhibition [14] 17.8% | activity, negative = inhibition [2] 19.4% | Potency [3] > 9.22 µM | Potency [4] > 46 µM | Potency [15] | Potency [5] | activity change, negative = inhibition [9] 4.89% | Potency [10] | Potency [16] | Potency [12]
1.31%: max response [9, 19]
-1.32%: max response [9, 18]

O=c1c(-c2ccccc2)nc2cnc(Oc3cccc(Cl)c3)nc2n1C[C@H]1CCCO1
inactive: Potency [13] > 11.4 µM | activity change, negative = inhibition [14] -8.22% | activity, negative = inhibition [2] -8.43% | Potency [3] > 9.22 µM | Potency [4] > 46 µM | Potency [15] | activity change, negative = inhibition [9] -16.5% | Potency [16] | Potency [11] | Potency [12]
18.2%: max response [9, 18]
-2.39%: max response [9, 19]

COc1ccccc1-c1ccc2ncnc(Nc3ccccc3)c2c1
-15.8%: max response [9, 18]
active: Potency [1] 2.51 µM | Potency [8] 5.01 µM | Potency [10] 15.8 µM | Potency [16] 15.8 µM
-29%: max response [9, 19]
inactive: Potency [13] > 11.4 µM | activity change, negative = inhibition [14] 10.9% | activity, negative = inhibition [2] 9.56% | Potency [3] > 46 µM | Potency [4] > 46 µM | Potency [15] | Potency [7] | activity change, negative = inhibition [9] -15.1% | Potency [12]

COc1ccc(-c2nc3cnc(OC)nc3n(-c3ccc(OC)cc3)c2=O)cc1
active: Potency [1] 0.316 µM
4.55%: max response [9, 19]
29.3%: max response [9, 18]
inactive: Potency [13] > 11.4 µM | activity change, negative = inhibition [17] -4.28% | activity change, negative = inhibition [14] 5.9% | activity, negative = inhibition [2] -4.51% | Potency [3] > 9.22 µM | Potency [4] > 46 µM | Potency [15] | Potency [5] | Potency [7] | activity change, negative = inhibition [9] -15.7% | Potency [16] | Potency [11] | Potency [12]
